esBAF inh: Bmi1 luciferase reporter increase in mESCs, primary screen, esBAF inhibitor project, mouse ES cells, Bmi1 luciferase knock-in, single point. 24 h; 100% = twice the neutral-well signal. reporter increase, % at 12.5 µM. hit rate 2% among 350,000; in the data active = activation above about 40%; inconclusive = no clear call, values can overlap the other calls;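 also: 0% = median of the plate's neutral control wells and 100% = double that signal; a rise in the Bmi1 reporter signal indicates esBAF inhibition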
HSF1 inh: HSF1 inhibitors in luciferase reporter cells, primary screen, cell-based, NIH3T3, luminescence; NIH3T3-HGL HSE-luciferase, MG132-induced, luminescence 8 h; hits give low values; activity change, negative = inhibition, % at 7.5 µM (by protocol); hit rate 0.77% among 300,000; AID 2098, 2009;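 active = more than half of replicate wells show activity change below -50%, luminescence cut by over half; inconclusive = some wells, but at most half, below -50%; inactive = no replicate well below -50%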;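 also: luciferase reports HSF-1 transcriptional activity via heat shock element; 0% = median of DMSO wells and -100% = zero luminescence signal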
Vif inh: HIV Vif self-association inhibitors, primary screen, imaging, HEK293T, single point; HEK293T cells, Vif self-association by quenched fluorescence, 24 h; inhibition, % at 7.49 µM; hit rate 0.35% among 340,000; AID 602346, 2012; in the data active = inhibition above about 50%, passing the limit was not always enough; inconclusive = no clear call, values can overlap the other calls; inactive = below about 31%
HSF1 activator: HSF-1 activators, primary screen, NIH3T3-HGL cells, MG132 stress, luminescence, single point. NIH3T3-HGL HSF-1 luciferase reporter, 8 h; 100% = twice DMSO control signal. activation, % at 9 µM. hit rate 1.7% among 300,000;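 active = mean replicate activation of at least 50% with a set share of replicates each reaching 50%; inconclusive = only one of those two conditions met; inactive = mean below 50% and too few replicates reaching it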;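 also: 0% = median of the neutral control wells and 100% = twice that signal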
* hit, by the source's call; ? = inconclusive; . = no result shown. A selection: hits, their analogues and other compounds. The true share with any hit is near 3.4%.

SMILES	esBAF inh	HSF1 inh	Vif inh	HSF1 activator
CCC(=O)Nc1ccc2c(c1)C(=O)N(C)[C@@H]1CC[C@H](CC(=O)Nc3cccc(OC)c3)O[C@@H]1CO2	0	.	.	.
C[C@@H]1CCCCO[C@@H](CN(C)S(=O)(=O)c2ccc(Cl)cc2)[C@@H](C)CN([C@H](C)CO)C(=O)c2cc(NC(=O)Cc3ccccc3)ccc2O1	1	.	.	.
Cc1occc1C(=O)Nc1cccc2ccccc12	.	57	0	73*
Cc1noc(C)c1NC(=O)Nc1ccc2c(c1)C(=O)N([C@@H](C)CO)C[C@H](C)[C@@H](CN(C)S(C)(=O)=O)O2	2	.	.	.
COc1cccc(NC(=O)Nc2cc(C)ccc2F)c1	61*	10	-1	8
O=C(CNC(=O)c1ccco1)Nc1ccc(Cl)cc1	39	5	12	-2
COc1cccc(-c2nc(N3CCN(c4ccccc4)CC3)c3ccccc3n2)c1O	5	35	7	66*
C=CCOc1ccc(C(=O)/C=C2/C(=O)Nc3ccccc32)cc1	2	1	.	8
O=C(Nc1ccc(F)cc1)Nc1ccc2c(c1)OCO2	66*	17	-6	34
COCC(=O)Nc1ccc2c(c1)OC[C@@H](C)N(Cc1ccccc1OC)C[C@H](C)[C@H](OC)CN(C)C2=O	0	.	.	.
Cc1ccc(S(=O)(=O)n2nc(C)cc2C)cc1	-4	0	-3	5
C[C@H](CO)N1C[C@H](C)[C@@H](CN(C)S(=O)(=O)c2cccs2)OCCCC[C@H](C)Oc2ccc(NC(=O)Nc3cccc4ccccc34)cc2C1=O	-5	.	.	.
Clc1ccc(-n2cc(COCc3ccccc3)nn2)cc1	.	28	5	61*
CC(=O)N[C@H]1CC[C@@H](CC(=O)NCc2ccc(Cl)cc2)O[C@H]1CO	7	.	.	.
Cc1noc(C)c1S(=O)(=O)Nc1cccc2c1O[C@@H](CN(C)Cc1ccc(C(=O)O)cc1)[C@@H](C)CN([C@H](C)CO)C2=O	-3	.	.	.
CCc1ccc2[nH]c3nc(SCC(=O)NNC(=O)c4ccc(C(C)(C)C)cc4)nnc3c2c1	7	-13	90*	-23
Clc1cc(Cl)c2nc(N3CCCC3)sc2c1	.	27	5	37
COc1ccc(Br)c(C(=O)Nc2nc3ccccc3[nH]2)c1	49*	4	9	3
COc1cc(/C=N/NC(=O)c2cccs2)ccc1O	9	9	-10	41
COc1ccc2cc(CN(Cc3ccco3)Cc3nnnn3C3CCCCC3)c(=O)[nH]c2c1	4	7	-11	-6
Cn1ncc2cc(NC(=S)NC(=O)c3ccccc3)ccc21	48*	18	-1	44
O=C(NCC1CCCO1)c1onc(CSc2ccc(Cl)cc2)c1C(=O)O (stereo unspecified)	-5	-61*	-2	-70
C[C@@H]1CN([C@@H](C)CO)C(=O)c2cc(NC(=O)Nc3ccc(C(F)(F)F)cc3)ccc2O[C@@H](C)CCCCO[C@H]1CN(C)S(=O)(=O)c1ccc(F)cc1	0	.	.	.
Cn1ccsc1=NC(=O)c1cccc(OC(F)F)c1	53*	5	-9	22
Cc1cc(C)n(CCc2nc(-c3ccc(-c4ccccc4)cc3)cs2)n1	70*	35	-6	52*
SMILES	esBAF inh	HSF1 inh	Vif inh	HSF1 activator
Cc1ccc(S(=O)(=O)N(C)C[C@@H]2Oc3ccc(NC(=O)Nc4c(C)noc4C)cc3CC(=O)N([C@@H](C)CO)C[C@@H]2C)cc1	3	.	.	.
COc1cc(/C=N/NS(=O)(=O)c2ccc3ccccc3c2)ccc1OCc1ccc(C(=O)O)cc1	-54	-74*	-4	-78
O=C(Nc1ccc(Cl)cc1)c1ccc2c(c1)OCO2	.	33	-25	60*
Nc1ccc(C#Cc2ccc3sc4ccccc4c(=O)c3c2)cc1	43*	9	-1	9
Cc1[nH]c2ccccc2c(=O)c1C(=O)/C=C/c1ccccc1	-55	111	2	87*
COc1ccc(-c2ccc3nccn3c2)cc1	45*	.	7	.
CCCCC(=O)OCC(=O)c1cc(C)n(-c2c(C)n(C)n(-c3ccccc3)c2=O)c1C	.	7	50*	44
COc1ccc(Cn2c(C)nc3c(c2=O)c2nc4ccccc4nc2n3Cc2ccco2)cc1	-4	.	0	.
CO[C@@H]1CN(C)C(=O)c2ccc(NC(=O)c3cnccn3)cc2OC[C@@H](C)NC[C@H]1C	3	.	.	.
CCCNC(=O)Nc1ccc2c(c1)C(=O)N(C)C[C@H](OC)[C@@H](C)CN(Cc1ccccc1)[C@H](C)CO2	1	.	.	.
Cc1cccc(C(=O)NC2CCN(C(=O)Nc3ccccc3C)CC2)c1	.	0	2	-4
COc1cccc(C(=O)Nc2ccc3c(c2)C(=O)N(C)C[C@H](OC)[C@H](C)CN(C(C)=O)[C@@H](C)CO3)c1	-3	.	.	.
Cc1ccc(C)c(C(=O)CSc2nnnn2C(C)C)c1	51*	11	1	13
Cc1ccc(C(=O)CSc2nnnn2C(C)C)c(C)c1	.	28	0	54*
CC(=O)c1ccc(OCc2cc(C(=O)N3CC[C@@H]4CCCC[C@H]4C3)no2)cc1	69*	6	-2	24
CCOC(=O)Cc1c(C)nc2c(-c3ccccc3)cnn2c1C	.	25	2	35
C[C@H]1CCCCO[C@@H](CN(C)C(=O)NC2CCCCC2)[C@@H](C)CN([C@@H](C)CO)C(=O)c2cc(NS(C)(=O)=O)ccc2O1	0	.	.	.
COc1ccc(N/C=C\C(=O)c2ccc3ccccc3c2)cc1	43*	5	4	27
Cc1nc(Nc2ccccc2C(F)(F)F)sc1C(=O)N(C)C	49*	9	-1	17
Cc1ccc(C(=O)OC(C)C(=O)Nc2ccc3c(c2)OCO3)c(O)c1 (stereo unspecified)	50*	.	21	.
COc1ccc(/C=N/NC(=O)Cc2cccs2)cc1	59*	18	-5	34
O=C(C[C@@H]1CC[C@@H]2[C@H](COC[C@@H](O)CN2CC2CCOCC2)O1)NCC1CC1	0	.	.	.
CC(C)(C)c1ccc(/C=C/C(=O)N2CCOCC2)cc1	.	8	9	13
CCCNC(=O)C[C@H]1C[C@@H]2c3cc(NC(=O)CN(C)C)ccc3O[C@@H]2[C@@H](CO)O1	1	.	.	.
COc1ccc(NC(=O)CN(Cc2ccccc2)Cc2ccccc2)cc1S(N)(=O)=O	.	5	-1	-8
SMILES	esBAF inh	HSF1 inh	Vif inh	HSF1 activator
CC1(C)CC2CC(C)(CN2C(=O)COC(=O)c2cccc([N+](=O)[O-])c2)C1 (stereo unspecified)	.	-2	-1	-2
O=C(Nc1ccc(O)cc1)c1ccc(NC(=O)c2cccs2)cc1	33	20	1	65*
COc1cc(C(=O)Nc2ccc3c(c2)nc(C)n3C)cc(OC)c1OC	-13	-7	8	-9
CCCCCCC#Cc1ccc2c(c1)COc1c3ccccc3nn1-2	40	-9	-2	9
Cc1ccc(/C=N/NC(=O)c2cccs2)s1	50*	14	13	43
Cc1ccc(C2CC(c3cccs3)=NN2C(=O)CCl)cc1 (stereo unspecified)	62*	8	3	11
